Source: PubChem BioAssay (NCATS)
Records with an inconclusive call do not appear. Active and inactive are the calls of the source. The call rests on the fitted dose curve; in most records, active means well fitted curve in the direction sought with a large enough effect; inconclusive means small, poorly fitted or top-dose-only effect, or another doubt; inactive means no such curve, though single readings can be large; an effect the other way counts as inactive or inconclusive.

Experiments:
[1] = target: Voltage-gated inwardly rectifying potassium channel KCNH2 (Homo sapiens) (UniProt Q12809); assay: qHTS Assay for Small Molecule Inhibitors of the Human hERG Channel Activity (AID 588834);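 further: lower thallium flux fluorescence means stronger hERG block; nearly all actives have a fitted effect of over 50% in size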; further: potency means the concentration at half of the fitted maximal effect
Chain of Voltage-gated inwardly rectifying potassium channel KCNH2 (Homo sapiens) (Q12809 whole entry, looked up): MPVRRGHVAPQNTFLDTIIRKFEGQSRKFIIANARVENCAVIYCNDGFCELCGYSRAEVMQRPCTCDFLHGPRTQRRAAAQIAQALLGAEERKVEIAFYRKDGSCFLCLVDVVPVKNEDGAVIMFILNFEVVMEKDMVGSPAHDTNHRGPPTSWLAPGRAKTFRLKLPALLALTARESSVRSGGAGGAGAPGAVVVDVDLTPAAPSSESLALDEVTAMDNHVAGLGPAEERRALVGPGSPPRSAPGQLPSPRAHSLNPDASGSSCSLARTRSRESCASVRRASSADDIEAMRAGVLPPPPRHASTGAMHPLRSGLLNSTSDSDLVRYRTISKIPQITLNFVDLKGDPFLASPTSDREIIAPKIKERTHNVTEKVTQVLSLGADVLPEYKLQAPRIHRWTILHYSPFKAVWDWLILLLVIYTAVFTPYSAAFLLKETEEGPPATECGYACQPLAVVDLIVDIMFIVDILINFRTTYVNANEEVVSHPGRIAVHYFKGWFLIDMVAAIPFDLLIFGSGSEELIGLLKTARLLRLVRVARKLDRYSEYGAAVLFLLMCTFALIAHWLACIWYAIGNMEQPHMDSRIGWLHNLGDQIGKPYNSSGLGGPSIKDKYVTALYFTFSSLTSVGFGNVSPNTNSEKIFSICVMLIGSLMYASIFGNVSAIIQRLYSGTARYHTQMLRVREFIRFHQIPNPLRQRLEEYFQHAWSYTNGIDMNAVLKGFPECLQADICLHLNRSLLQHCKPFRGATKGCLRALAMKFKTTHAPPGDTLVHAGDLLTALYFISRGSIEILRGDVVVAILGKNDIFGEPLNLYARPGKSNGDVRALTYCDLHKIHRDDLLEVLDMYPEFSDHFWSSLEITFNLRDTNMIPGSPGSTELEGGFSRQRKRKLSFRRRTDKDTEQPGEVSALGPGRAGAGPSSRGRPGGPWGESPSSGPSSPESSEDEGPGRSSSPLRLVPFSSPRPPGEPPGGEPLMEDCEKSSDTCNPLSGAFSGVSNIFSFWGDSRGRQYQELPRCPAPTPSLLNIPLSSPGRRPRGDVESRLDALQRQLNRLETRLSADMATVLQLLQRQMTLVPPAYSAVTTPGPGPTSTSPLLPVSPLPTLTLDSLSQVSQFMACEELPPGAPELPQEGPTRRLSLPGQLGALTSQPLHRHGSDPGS
Procedure, shortened: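 hERG block measured as reduced thallium-dye (FluxOR) fluorescence after stimulation buffer addition, read over 2 min. Cells were hERG-BacMam-transduced U2OS exposed to compound ~10 min […]; concentration-response fitted with Hill equation for AC50.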

[2] = target: Glutaminase kidney isoform, mitochondrial (Homo sapiens) (UniProt O94925); assay: qHTS for Inhibitors of Glutaminase (GLS): LOPAC Validation (AID 624146); further: nearly all actives have a fitted effect of over 60% in size; further: potency means the concentration at half of the fitted maximal effect
Chain of Glutaminase kidney isoform, mitochondrial (Homo sapiens) (O94925 whole entry, looked up, canonical isoform): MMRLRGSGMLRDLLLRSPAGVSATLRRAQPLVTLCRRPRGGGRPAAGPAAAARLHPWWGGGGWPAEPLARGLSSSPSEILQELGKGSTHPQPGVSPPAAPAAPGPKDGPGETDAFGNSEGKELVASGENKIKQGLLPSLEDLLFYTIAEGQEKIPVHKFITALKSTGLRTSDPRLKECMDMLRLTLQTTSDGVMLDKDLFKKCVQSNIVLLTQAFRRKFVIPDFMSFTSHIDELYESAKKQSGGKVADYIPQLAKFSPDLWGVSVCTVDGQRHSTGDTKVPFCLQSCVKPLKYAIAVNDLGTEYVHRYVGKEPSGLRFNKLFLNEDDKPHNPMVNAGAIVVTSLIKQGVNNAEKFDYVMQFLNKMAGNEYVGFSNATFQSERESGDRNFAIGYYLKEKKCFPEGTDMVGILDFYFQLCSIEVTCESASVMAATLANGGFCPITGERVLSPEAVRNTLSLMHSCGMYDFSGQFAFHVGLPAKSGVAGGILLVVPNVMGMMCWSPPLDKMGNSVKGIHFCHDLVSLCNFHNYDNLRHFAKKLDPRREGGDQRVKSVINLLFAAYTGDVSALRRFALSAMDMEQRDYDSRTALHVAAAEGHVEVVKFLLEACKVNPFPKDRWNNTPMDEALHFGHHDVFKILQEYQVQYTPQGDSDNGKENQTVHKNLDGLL
Procedure, shortened: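 Two-point fluorescence kinetic (t0, 30 min RT) for hKGA; glutamate detected via glutamate oxidase–HRP–Amplex Red. Substrate: 1 mM L-glutamine solution; buffer 45 mM KH2PO4, pH 8.2.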

[3] = qHTS of Trypanosoma Brucei Inhibitors: LOPAC Validation (AID 624147)
Procedure, shortened: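 Luminescence from Kinase-Glo Plus, added after a 45-minute room-temperature reaction, served as the end-point read-out. The enzyme and substrate were preincubated with compound before ADP (130 uM final) initiated turnover. Concentration-effect curves came from normalized qHTS data.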

[4] = target: Glucagon-like peptide 1 receptor (Homo sapiens) (UniProt P43220); assay: qHTS of GLP-1 Receptor Agonists: LOPAC Validation (AID 624148);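 further: luminescence from a luciferase reporter switched on by cAMP; higher luminescence signal means agonism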
Chain of Glucagon-like peptide 1 receptor (Homo sapiens) (P43220 whole entry, looked up): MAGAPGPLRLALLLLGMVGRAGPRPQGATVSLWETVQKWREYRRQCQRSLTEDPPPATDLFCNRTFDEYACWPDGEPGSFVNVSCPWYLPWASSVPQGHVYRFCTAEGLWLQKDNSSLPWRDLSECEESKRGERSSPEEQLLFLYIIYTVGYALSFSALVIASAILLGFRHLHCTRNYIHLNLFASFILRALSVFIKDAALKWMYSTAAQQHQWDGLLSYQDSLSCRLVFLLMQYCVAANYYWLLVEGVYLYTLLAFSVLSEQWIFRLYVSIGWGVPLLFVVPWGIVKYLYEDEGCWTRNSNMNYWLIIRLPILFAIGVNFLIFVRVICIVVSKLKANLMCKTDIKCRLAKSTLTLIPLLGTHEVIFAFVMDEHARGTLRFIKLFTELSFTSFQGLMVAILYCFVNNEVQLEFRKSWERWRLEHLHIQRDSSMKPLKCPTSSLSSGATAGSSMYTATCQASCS
Procedure, shortened: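 Agonism scored as increased luciferase luminescence driven by cAMP in HEK293 clones carrying GLP-1R. Cells settled 12 hours, received compound for 4-6 hr at 37 deg C, 5% CO2, and were read after 12 min detection reagent at RT.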

[5] = qHTS of Nrf2 Activators: LOPAC Validation (AID 624149)
Procedure, shortened: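 Luciferase signal from ARE activation, read with Steady-Glo after 30 min at room temperature. Compounds were pin-transferred onto AREc32_Fluc cells (1000/well, OPTI-MEM/5% FBS, seeded overnight) and left 24 hr at 37 deg C.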

[6] = HTS Assay for Allosteric Antagonists of the Human D2 Dopamine Receptor: Hit Validation in HTRF (AID 624455); further: potency means the concentration at half of the fitted maximal effect;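 further: stable D1 dopamine receptor cell line scored for blocking the D1 response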
Procedure, shortened: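 Inhibition of the D1-mediated response was measured by HTRF. Cells used were a line stably expressing the D1 dopamine receptor.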

Measured: Potency

CN1CCC(c2c[nH]c3ccc(O)cc23)CC1
active: [1] 2000 nM | [2] 1260 nM
inactive: all other assays above

CN1CCc2cccc(Cl)c2CC1
inactive: [1] | [2] | [4] | [5]

Cc1o[nH]c(=O)c1CC(N)C(=O)O (stereo not given)
not listed: [3]
inactive: all other assays above

CNc1ccc2oc(C[C@H]3O[C@@]4(CC[C@H]3C)O[C@H]([C@H](C)C(=O)c3ccc[nH]3)[C@H](C)C[C@H]4C)nc2c1C(=O)O
active: [1] 3160 nM | [2] 3550 nM
inactive: all other assays above

C[C@]12Cc3cn4c(nc3C=C1CCC1C2CC[C@@]2(C)[C@H]1CC[C@@]2(O)C#N)nc1ccccc14 (stereo not given in full)
active: [1] 2000 nM
not listed: [3]
inactive: all other assays above

C[N+](C)(C)CCOC(=O)CBr
not listed: [3]
inactive: all other assays above

CN(N=O)c1cc(O)ccc1O
active: [2] 1780 nM
not listed: [3]
inactive: all other assays above

NC(C(=O)O)c1cc(=O)[nH]o1 (stereo not given)
not listed: [3]
inactive: all other assays above

N[C@@H](CCl)C(=O)O
inactive: all assays above

OC1CCCCC1N1CCC(c2ccccc2)CC1 (stereo not given)
not listed: [3]
inactive: all other assays above

CC(N)Cc1c[nH]c2ccc(OCc3cccs3)cc12 (stereo not given)
active: [1] 2820 nM
inactive: all other assays above

CN1CC[C@@]2(C)c3cc(O)ccc3N(C)C12 (stereo not given in full)
active: [1] 35500 nM | [2] 10000 nM
inactive: all other assays above

COc1ccc(CNC(=O)/C=C/c2ccc3[nH]cc(CCN(C)C)c3c2)cc1
active: [1] 11200 nM
inactive: all other assays above

COc1ccc2c(c1)/C(=C/c1cnc[nH]1)C(=O)N2
inactive: all assays above

COc1ccc2c(c1)[C@@]13CCCC[C@H]1[C@@H](C2)NCC3
active: [1] 11200 nM
inactive: all other assays above

NC(Cc1cc(O)c(O)cc1O)C(=O)O (stereo not given)
inactive: all assays above

N[C@@]1(C(=O)O)CC[C@@H](C(=O)O)C1
not listed: [3]
inactive: all other assays above

CCCN(CCC)CCc1c[nH]c2ccc(C(N)=O)cc12
active: [1] 6310 nM
inactive: all other assays above

C[Se]C[C@H](N)C(=O)O
not listed: [3]
inactive: all other assays above

NCC(O)c1cc(O)c(O)cc1F (stereo not given)
active: [6] 326 nM
inactive: all other assays above

C#CCN[C@H](C)Cc1ccccc1
not listed: [3]
inactive: all other assays above

Clc1ccc(N2CC3CCC(C2)N3)nn1
not listed: [3]
inactive: all other assays above

C[N+](C)(C)CC#CCOC(=O)Nc1cccc(Cl)c1
inactive: all assays above

C[C@H](Cc1ccc2c(c1)OC(C(=O)O)(C(=O)O)O2)NC[C@H](O)c1cccc(Cl)c1
inactive: all assays above

Ic1ccccc1CNC1C2CCN(CC2)C1C(c1ccccc1)c1ccccc1 (stereo not given)
active: [1] 1000 nM
inactive: all other assays above

NCC(CP(=O)(O)O)c1ccc(Cl)cc1 (stereo not given)
not listed: [3]
inactive: all other assays above

NC(=O)COc1c(F)cc(SCCNS(=O)(=O)c2ccccc2)cc1F
inactive: all assays above

CC(Cc1ccc(OCC(=O)O)cc1)NCC(O)c1cccc(Cl)c1 (stereo not given)
not listed: [4]
inactive: all other assays above

C/C(O)=C(\C#N)C(=O)Nc1cc(Br)ccc1Br
inactive: all assays above

C[N+]1(C)CCN(c2ccccc2)CC1
inactive: all assays above

Clc1cc(I)cc(Cl)c1NC1=NCCN1
inactive: [1] | [2] | [4] | [5]
